# Values joined by “and” are separate entries in the source; they are usually repeats but may differ in a detail not shown here. Equal values may be shown once. The whole screen tested about 360,000 compounds, of which about 4,200 (1.2%) were called active. For the sample, actives were picked, then their nearest neighbours and some compounds at random. Unmarked numbers belong to inactive results.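 The calls were made as follows: active = mean replicate inhibition at least 60% with every replicate also reaching 60%; inconclusive = only one of the two criteria is met; inactive = mean below 60% and not all replicates reaching 60%.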
# Test: inhibitors of PAX8-driven TPO luciferase reporter, primary screen, RMG-I cells, single concentration (AID 652154);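 also: luciferase light reporting Pax8 driven TPO promoter activity; plate controls were median of neutral control wells for no effect and mitoxantrone controls for full effect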
# Conditions: SteadyGlo, 24 h, at 12.6 µM, active compounds read high
row,SMILES,inhibition
1,C[C@@H]1CN([C@H](C)CO)C(=O)c2cc(C#CCN(C)C)cnc2O[C@H]1CN(C)C(=O)Cc1ccncc1,-16.9%
2,C[C@H](CO)N1C[C@H](C)[C@@H](CN(C)C(=O)NC2CCCCC2)Oc2c(NC(=O)Nc3ccc(F)cc3)cccc2C1=O,-8.27%
3,COc1ccc(NC(=O)N(C)C[C@H]2OCCCC[C@@H](C)Oc3ccc(NS(=O)(=O)c4ccc(F)cc4)cc3C(=O)N([C@@H](C)CO)C[C@@H]2C)cc1,1.37%
4,CCC(=O)N1[C@@H]2c3ccc(-c4ccc(F)cc4)c(=O)n3C[C@H]1[C@H](CO)[C@H]2C(=O)N(C)C,7.01%
5,CCCNC(=O)N1C[C@H]2[C@@H](c3ccccc31)[C@H](CO)N2C(=O)NC(C)C,-13%
6,CCN(CC)C(=O)C1=C(C)N(Cc2ccc(OC)cc2)C(=O)C(CC(=O)NCCCCc2ccccc2)C1 (centres undefined),8.41%
7,Cc1ccc(-c2nc3ccc(Br)cn3c2Cc2ccccc2C(F)(F)F)cc1,-163%
8,COc1ccc(NC(=O)Nc2ccc3c(c2)C(=O)N([C@@H](C)CO)C[C@H](C)[C@@H](CN(C)C(=O)NC2CCCCC2)O3)cc1,-4.33%
9,CN(C)C(=O)C[C@@H]1CC[C@@H](NC(=O)NC2CCCC2)[C@@H](CO)O1,-11%
10,C[C@@H]1CN([C@@H](C)CO)C(=O)Cc2cc(NC(=O)Cc3ccccc3)ccc2O[C@@H]1CN(C)Cc1ccc2c(c1)OCO2,13.6%
11,C[C@H]1CN([C@@H](C)CO)C(=O)Cc2cc(NC(=O)NC3CCCCC3)ccc2O[C@H]1CN(C)S(=O)(=O)c1cccs1,11.1%
12,C[C@@H]1CN([C@H](C)CO)C(=O)Cc2cc(NC(=O)CCC(F)(F)F)ccc2O[C@@H]1CN(C)Cc1ccncc1,-1.08%
13,COc1ccc(S(=O)(=O)Nc2ccc3c(c2)C(=O)N([C@@H](C)CO)C[C@@H](C)[C@H](CN(C)C(=O)CCC(F)(F)F)OCCCC[C@H](C)O3)cc1,6.54%
14,COc1cccc(/C=N/Nc2cc(C)nc(-c3ccccc3O)n2)c1O,90.5% (active)
15,COc1ccc(S(=O)(=O)N2CCCCN3[C@@H](CO)[C@@H](c4ccc(C#CCC(C)C)cc4)[C@@H]3C2)cc1,46.7%
16,C[C@@H]1CN([C@H](C)CO)C(=O)c2cccc(NC(=O)c3nc4ccccc4s3)c2O[C@@H]1CN(C)C,-13.2%
17,COc1ccccc1-c1ccc2c(c1)O[C@H](CN(C)C(=O)c1cccnc1)[C@H](C)CN([C@@H](C)CO)S2(=O)=O,-1.96%
18,COc1ccccc1C#Cc1ccc2c(c1)O[C@H](CN(C)Cc1cccnc1)[C@@H](C)CN([C@H](C)CO)S2(=O)=O,70% (active)
19,Cc1sc2ccccc2c1CNC[C@H]1O[C@@H](n2ccc(=O)[nH]c2=O)[C@H](O)[C@@H]1O,3.61%
20,COCC(=O)Nc1ccc2c(c1)OC[C@H](C)N(C(=O)COC)C[C@@H](C)[C@H](OC)CN(C)C2=O,-25.8%
21,CO[C@H]1O[C@H](CO)[C@@H](OC(=O)Nc2ccccc2-c2ccccc2)[C@H](OC(=O)Nc2ccccc2)[C@H]1OC(=O)Nc1ccccc1,80% (active)
22,O=C(C[C@H]1CC[C@@H](NC(=O)Nc2ccc(C(F)(F)F)cc2)[C@H](CO)O1)NCc1cc(F)cc(F)c1,-5.75%

row,SMILES,inhibition
1,CC(C)NC(=O)Nc1ccc2c(c1)C(=O)N([C@@H](C)CO)C[C@@H](C)[C@H](CN(C)Cc1ccc(Cl)c(Cl)c1)OCCCC[C@H](C)O2,38%
2,CN(c1cccc(NC(=O)c2ccc(CN3CCc4ccccc4C3)cc2)c1)S(C)(=O)=O,72.6% (active)
3,Cc1ccc(S(=O)(=O)N(C)C[C@@H]2Oc3c(NC(=O)c4ccncc4)cccc3C(=O)N([C@@H](C)CO)C[C@@H]2C)cc1,1.41%
4,Cc1ccccc1S(=O)(=O)N[C@@H]1CC[C@@H](CCNS(=O)(=O)c2cccc(F)c2)O[C@H]1CO,20.4%
5,C/C=C/c1ccc([C@H]2[C@@H](CO)N(C(=O)CN(C)C)C23CN(C(=O)C2CCCC2)C3)cc1,-21.3%
6,O=C(C1CCCCC1)N1C[C@@H]2N[C@H](C1)C2c1ccc(-c2cccc(F)c2)cc1 (some centres undefined),-14.7% and -21.2%
7,CC(C)NC(=O)Nc1ccc2c(c1)C(=O)N([C@H](C)CO)C[C@@H](C)[C@@H](CN(C)C(=O)c1ccncc1)OCCCC[C@H](C)O2,1.42%
8,Cc1ccc(S(=O)(=O)Nc2ccc3c(c2)C(=O)N([C@@H](C)CO)C[C@@H](C)[C@H](CN(C)Cc2ccc4c(c2)OCO4)OCCCC[C@@H](C)O3)cc1,-3.85%
9,C[C@@H]1CCCCO[C@H](CN(C)Cc2ccccc2)[C@H](C)CN([C@@H](C)CO)C(=O)c2cc(NC(=O)Nc3cccc4ccccc34)ccc2O1,21%
10,CC1CCCCC1NC(=O)COc1ccc(C#N)cc1 (centres undefined),-9.56%
11,Cc1ccc(S(=O)(=O)N[C@H]2CC[C@H](CC(=O)NCc3ccccc3F)O[C@@H]2CO)cc1,3.28%
12,O=C(C[C@H]1C[C@H]2c3cc(NC(=O)CC4CC4)ccc3O[C@H]2[C@H](CO)O1)NCc1ccccn1,-23.5%
13,O=C(NC1=CC(=O)c2ccccc2C1=O)c1ccccc1,99.2% (active)
14,CN1C[C@H](O)COC[C@H]2O[C@H](CC(=O)NC3CCC3)CC[C@@H]21,-17.3%
15,Cc1cccc(C)c1NC(=O)CCS(=O)(=O)c1cccc2nsnc12,15.3%
16,COc1ccc(-c2ccc(C3[C@@H]4CN(S(=O)(=O)c5cn(C)cn5)C[C@H]3N4)cc2)cc1 (some centres undefined),-15.4%
17,C[C@H]1CN([C@@H](C)CO)S(=O)(=O)c2ccc(C3=CCCC3)cc2O[C@H]1CN(C)C(=O)Nc1ccc2c(c1)OCO2,19.4%
18,O=C(NS(=O)(=O)c1cccs1)[C@H]1O[C@@H](n2ccc(=O)[nH]c2=O)[C@H](O)[C@@H]1O,-7.69%
19,CC[C@]1(O)CC2CN(CCc3c([nH]c4ccccc34)[C@@](C(=O)OC)(c3cc4c(cc3OC)N(C=O)[C@H]3[C@@](O)(C(=O)OC)[C@H](OC(C)=O)[C@]5(CC)C=CCN6CC[C@]43[C@@H]65)C2)C1 (some centres undefined),82% (active)
20,C[C@@H]1CN([C@@H](C)CO)C(=O)c2cccc(NC(=O)CCCCCC(=O)Nc3ccccc3N)c2O[C@H]1CN(C)C(=O)Nc1ccccc1,-12.6%
21,CC(C)C#Cc1ccc([C@H]2[C@@H](CO)N3CCCCN(C(=O)Nc4ccccc4)C[C@H]23)cc1,7.15%
22,COc1ccc(S(=O)(=O)Nc2cccc3c2O[C@@H](CN(C)C(=O)Nc2ccccc2)[C@@H](C)CN([C@H](C)CO)C3=O)cc1,11%

row,SMILES,inhibition
1,C[C@H](CO)N1C[C@H](C)[C@@H](CN(C)S(=O)(=O)c2cn(C)cn2)Oc2ccc(NS(=O)(=O)c3cn(C)cn3)cc2C1=O,-10.4%
2,COc1ccccc1NC(=O)N1[C@@H]2CNC[C@H]1C2c1ccc(-c2ccccc2C)cc1 (some centres undefined),-13.6%
3,CC(C)NC(=O)N(C)C[C@@H]1Oc2ccc(N(C)C)cc2CC(=O)N([C@H](C)CO)C[C@@H]1C,-4.65%
4,Cn1cnc(CCNC(=O)C[C@H]2CC[C@H]3[C@@H](COC[C@@H](O)CN3C(=O)Nc3ccc(C(F)(F)F)cc3)O2)c1,-9.72%
5,Cc1ccc(NC(=O)c2nc[nH]c2C(=O)N[C@@H](CCCCNC(=O)OC(C)(C)C)C(=O)OC(C)(C)C)cc1,64% (active)
6,Cc1cccc(-c2ccc(C3[C@@H]4CN(C(=O)Nc5ccc(C(F)(F)F)cc5)C[C@H]3N4)cc2)c1 (some centres undefined),116% (active) and 119% (active)
7,C/C(=N\NC(=O)c1cccc(N2CCCC2=O)c1)c1ccc(N)cc1,-0.282%
8,O=C(NCc1ccncc1)c1ccc(NS(=O)(=O)c2cccc([N+](=O)[O-])c2)cc1,-1.39%
9,CC(C)NC(=O)N1CCCCN2[C@@H](CO)[C@@H](c3ccc(C#Cc4ccccc4)cc3)[C@@H]2C1,1.5%
10,O=C(Cc1ccccc1)N1CC2(C1)[C@H](c1ccccc1)[C@@H](CO)N2C(=O)c1cccnc1,-7.25%
11,COCC#Cc1ccc2c(c1)O[C@H](CN(C)Cc1ccc3c(c1)OCO3)[C@H](C)CN([C@H](C)CO)S2(=O)=O,0.398%
12,O=S(=O)([N-]c1nc2ccccc2nc1-[n+]1ccc(Cc2ccccc2)cc1)c1ccc(Br)s1,70.9% (active)
13,COCCNC(=O)C[C@H]1CC[C@H](NS(=O)(=O)c2ccc(C)cc2)[C@@H](CO)O1,-3.36%
14,COC(=O)/C=C\C(=O)Nc1cccc([N+](=O)[O-])c1,87.5% (active)
15,Cc1cccc(NC(=O)CCN2CC(C)CC(C)C2)c1 (centres undefined),2.21%
16,COc1cccc(-c2ccc3n(c2=O)C[C@H]2[C@H](CO)[C@@H](C(=O)N4CCCCC4)N(C)[C@@H]32)c1,10.3%
17,CCN(CC)CCN(C(=O)c1ccc2c(c1)CCCC2)c1nc2c(OC)cccc2s1,14.3%
18,Cc1noc(/C=C/c2ccco2)c1S(=O)(=O)N1CCC(C(=O)Nc2ccc(Cl)cn2)CC1,74.4% (active)
19,CCCNC(=O)C[C@H]1CC[C@H]2[C@H](COc3ccc(NC(=O)CC)cc3C(=O)N2C)O1,-14.6%
20,O=C(NNc1ccccc1Cl)C(O)(c1cccc(C(F)(F)F)c1)c1cccc(C(F)(F)F)c1,66.8% (active)
